Laboratory results: the supplement of paper PMC12339681
Counter-ions that a name gives are not always drawn.

System: PBMC-derived induced microglia-like cells (piMGLC)
Experiment: synaptosome phagocytic index relative to DMSO control (fraction of DMSO); higher = more phagocytosis
Conditions: concentration: 10 uM (2 uM for compounds listed in Table S2); pretreatment time: 24 h; assay time: 3 h
Experimental: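 PBMC-derived induced microglia-like cells (piMGLCs) in 96-well plates were pretreated for 24 h with CNS-penetrant library compounds (MedChemExpress HY-L028), mostly at 10 uM; Table S2 lists 9 compounds at 2 uM. pHrodo-Red-labelled human iPSC-neuron synaptosomes (3 ug/well) were then added for 3 h, and cells were fixed and imaged by confocal microscopy. Phagocytic index (synaptosome area / cell count, CellProfiler) is a mean over 3 replicate wells on different plates, normalized to the DMSO control. Compounds leaving <10% of DMSO cell count were marked toxic and given no value.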

| Structure (SMILES) | synaptosome phagocytic index |
| --- | --- |
| COC(=O)/C=C/C(=O)OC [Dimethyl_fumarate] | 0.706 |
| N#Cc1cccc(-c2c[nH]c3ncnc(N4CCOCC4)c23)c1 | 0.623 |
| COc1ccc(C[C@@H]2c3cc(OC)c(OC)cc3CC[N@+]2(C)CCC(=O)OCCCCCOC(=O)CC[N@@+]2(C)CCc3cc(OC)c(OC)cc3[C@H]2Cc2ccc(OC)c(OC)c2)cc1OC [Cisatracurium_(besylate)] | 0.726 |
| CC(=O)Nc1cccc(-n2c(=O)n(C3CC3)c(=O)c3c(Nc4ccc(I)cc4F)n(C)c(=O)c(C)c32)c1 [Trametinib] | 0.637 |
| C=C[C@H]1CN2CC[C@H]1C[C@@H]2[C@@H](O)c1ccnc2ccc(OC)cc12 [Quinidine] | 0.962 |
| Cn1cc(-c2ccncc2)c(-c2ccc(OCc3ccc4ccccc4n3)cc2)n1 [Mardepodect_(hydrochloride)] | 0.503 |
| CC[C@H](NC(=O)c1c(C)c(-c2ccccc2)nc2ccccc12)c1ccccc1 | 0.907 |
| Nc1nc(Cl)nc2c1ncn2[C@H]1C[C@H](O)[C@@H](CO)O1 [Cladribine] | 1.1 |
| C[C@@H]1CN(C(=O)[C@@H]2CN(C(C)(C)C)C[C@H]2c2ccc(F)cc2F)C[C@H](C)[C@@]1(O)c1ccccc1 | 0.704 |
| CO[C@H]1C[C@@H]2CC[C@@H](C)[C@@](O)(O2)C(=O)C(=O)N2CCCC[C@H]2C(=O)O[C@H]([C@H](C)C[C@@H]2CC[C@@H](OCCO)[C@H](OC)C2)CC(=O)[C@H](C)/C=C(\C)[C@@H](O)[C@@H](OC)C(=O)[C@H](C)C[C@H](C)/C=C/C=C/C=C/1C [Everolimus] | 0.223 |
| C[N+](C)(C)CCO.[Cl-] [Choline_(chloride)] | 0.799 |
| COc1cc2nc(C3CC3)nc(N3CCN(c4ccccc4OC)CC3)c2cc1OC | 0.0572 |
| CCCCCOC(=O)Nc1nc(=O)n([C@@H]2O[C@H](C)[C@@H](O)[C@H]2O)cc1F [Capecitabine] | 0.837 |
| CC1COc2c(N3CCN(C)CC3)c(F)cc3c(=O)c(C(=O)O)cn1c23 (stereo not given) [Ofloxacin] | 1.05 |
| Nc1cc(C(F)(F)F)c(-c2cc(N3CCOCC3)nc(N3CCOCC3)n2)cn1 [Buparlisib_(Hydrochloride)] | 0.429 |
| CN1CCN(c2cc(-c3ccncc3)c(-c3ccc4ccccc4c3)nn2)CC1 | 0.903 |
| O=C(O)[C@H]1CSC(c2nc3cc4c(cc3s2)NCC4)=N1 | 0.923 |
| CNS(=O)(=O)CCc1ccc2[nH]cc(C3CCN(C)CC3)c2c1 [Naratriptan_(hydrochloride)] | 1.3 |
| CCN1CCN(C(=O)N[C@@H](C(=O)N[C@@H]2C(=O)N3[C@@H]2SC(C)(C)[C@@H]3C(=O)O)c2ccccc2)C(=O)C1=O [Piperacillin_(sodium)] | 1.13 |
| CCCCN1C[C@H](O)[C@@H](O)[C@H](O)[C@H]1CO [Miglustat_(hydrochloride)] | 1.04 |

| Structure (SMILES) | synaptosome phagocytic index |
| --- | --- |
| CCC1(C)CC(=O)NC1=O (stereo not given) [Ethosuximide] | 0.869 |
| CN1C[C@@H]2[C@H](C1)[C@H]2CN(Cc1ccc(F)c(Cl)c1)C(=O)c1cn(C)cn1 | 0.691 |
| CC(C)Cc1ccc([C@@H](C)C(=O)O)cc1 [(R)-(-)-Ibuprofen] | 1.31 |
| CC(C)c1ccc(CC(=O)N2CCN(c3ccc(C#N)nn3)CC2)cc1 | 0.943 |
| CC1CCN(CC[C@H]2CCCN2S(=O)(=O)c2cccc(O)c2)CC1 | 0.817 |
| NC(=O)[C@H](Cc1c[nH]c2ccccc12)NC(=O)CNC(=O)[C@H](CCCN=C(N)N)NC(=O)[C@@H]1C[C@@H](O)CN1C(=O)[C@@H](N)Cc1ccc(F)cc1 [Nemifitide_(diTFA)] | 0.903 |
| CCNc1nc(Nc2cc(F)c(C(=O)N3CCOCC3)cc2OC)ncc1C(F)(F)F [GNE-7915_(tosylate)] | 0.359 |
| FC(F)(F)c1ccc(CNc2ccc(Cc3c[nH]c4ncc(Cl)cc34)cn2)cn1 [Pexidartinib] | 0.587 |
| CCOC(=O)C1=CCCC[C@H]1S(=O)(=O)Nc1ccc(F)cc1Cl [Resatorvid] | 0.156 |
| Cc1cc2c(s1)Nc1ccccc1N=C2N1CCN(C)CC1 [Olanzapine] | 0.345 |
| CCN(CC)C(=S)SSC(=S)N(CC)CC [Disulfiram] | 0.784 |
| Clc1ccc(COC(Cn2ccnc2)c2ccc(Cl)cc2Cl)c(Cl)c1 (stereo not given) [Miconazole_(nitrate)] | 1.09 |
| NC1=N[C@@]2(c3cc(NC(=O)c4ccc(F)cn4)ccc3F)COC[C@H]2CS1 | 1.35 |
| Nc1nc2c(ncn2COCCO)c(=O)[nH]1 [Acyclovir] | 0.731 |
| Cc1cnc(NC(=O)C2=C(O)c3ccccc3S(=O)(=O)N2C)s1 [Meloxicam] | 0.731 |
| CCCCOc1ccc(C(=O)CCN2CCCCC2)cc1 [Dyclonine_(hydrochloride)] | 0.68 |
| CC(C)C[C@H](NC(=O)[C@H](CCCCN)NC(=O)[C@H](CO)NC(=O)[C@@H](N)CC(C)C)C(N)=O [LSKL,_Inhibitor_of_Thrombospondin_(TSP-1)_(TFA)] | 1.05 |
| Oc1cc(-c2nc(-c3ccccc3)[nH]c2-c2ccncc2)ccc1Cl | 0.229 |
| CC(C(=O)O)c1ccc(-c2ccccc2)c(F)c1 (stereo not given) [Flurbiprofen] | 0.64 |
| OC(Cn1cncn1)(Cn1cncn1)c1ccc(F)cc1F [Fluconazole] | 0.902 |
